Experimental data taken from PubChem BioAssay (Tox21).
Values without a mark were called inactive. Inconclusive results are not listed. Entries that show only a call come without a potency. Activity calls are given as the source filed them. Unless noted, the call rests on the fitted dose curve.

Tests used:
[1] = Nuclear factor erythroid 2-related factor 2/antioxidant responsive element (Nrf2/ARE) small molecule agonists: qHTS cell viability counter screen in human keratinocytes (AID 1919968; active means well fitted curve in the direction sought with a large enough effect in the repeat runs; an effect the other way counts as inactive or inconclusive; further: nearly all actives have a fitted effect of over 55% in size)
Procedure, shortened: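 Measured as CellTiter-Fluor fluorescence, this readout tracks cytotoxicity in the same wells as the ARE-luciferase screen. HaCaT reporter cells (1,500/well) received compounds after a 5 h pre-incubation and were exposed for 23 h.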

[2] = Nuclear factor erythroid 2-related factor 2/antioxidant responsive element (Nrf2/ARE) small molecule agonists: luciferase reporter gene qHTS assay in human keratinocytes (AID 1919969); further: nearly all actives have a fitted effect of over 35% in size; further: potency means the concentration at half of the fitted maximal effect
[3] = target: Gonadotropin-releasing hormone receptor (Homo sapiens) (UniProt P30968); experiment: Human gonadotropin-releasing hormone receptor (GnRHR) small molecule agonists, calcium flux assay in GnRHR-HEK293 cells (AID 1920063); further: nearly all actives have a fitted effect of over 35% in size
Procedure, shortened: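 Fluorescence kinetics (480 nm excitation, 540 nm emission; 3 min, 1 s steps) report calcium mobilisation in human GnRHR-HEK293 cells in agonist mode. Dye incubation: 1 h, 37 C.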

[4] = target: KiSS-1 receptor (Homo sapiens) (UniProt Q969F8); experiment: Human kisspeptin (KISS1R) small molecule agonists, calcium flux assay in KISS1R-HEK293 cells (AID 1920064; active means well fitted curve in the direction sought with a large enough effect in the repeat runs; an effect the other way counts as inactive or inconclusive)
Procedure, shortened: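 Measures KISS1R agonism through calcium-sensitive dye fluorescence in stably transfected HEK293 cells, read for 3 min after pin-tool compound delivery; 15-point titrations in triplicate.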

[5] = p53 small molecule agonists, cell-based qHTS assay with human liver microsomes (AID 1963577)
Procedure, shortened: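 p53RE-bla reporter cells were pre-incubated 5 h at 37 C, then treated with compounds plus human liver microsomes (0.5 mg/mL final) and NADPH (0.5 mg/mL final) for 16 h at 37 C. Beta-lactamase activity was read by LiveBLAzer fluorescence after 2 h at room temperature.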

[6] = p53 small molecule agonists, cell-based qHTS assay with rat liver microsomes (AID 1963578)
Procedure, shortened: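 p53RE-bla cells were exposed to compounds together with rat liver microsomes (0.5 mg/mL final) and NADPH (0.5 mg/mL final) for 16 h at 37 C, then read by LiveBLAzer beta-lactamase fluorescence after 2 h at room temperature.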

[7] = p53 small molecule agonists, cell-based qHTS assay with human liver microsomes: qHTS cell viability counter screen (AID 1963579); further: nearly all actives have a fitted effect of over 45% in size
Procedure, shortened: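 p53RE-bla cells (4,000/well) were pre-incubated 5 h at 37 C, then given compounds in DMSO plus human liver microsomes (0.5 mg/mL final) and NADPH (0.5 mg/mL final) for 16 h at 37 C. Viability was read by CellTiter-Glo luminescence.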

[8] = p53 small molecule agonists, cell-based qHTS assay: qHTS cell viability counter screen (AID 1963581); further: nearly all actives have a fitted effect of over 45% in size
Procedure, shortened: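 In the same plates used for the p53 bla reporter, HCT-116 cells given compounds for 16 h at 37 C received CellTiter-Glo; luminescence was recorded 30 min later at room temperature.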

[9] = p53 small molecule agonists, cell-based qHTS assay (AID 1963582; active means well fitted activation curve with a large enough effect in the signal ratio in the repeat runs, not every such curve was filed as active; the % refers to the signal ratio)
Procedure, shortened: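 Compounds are pin-transferred in DMSO onto p53RE-bla cells and incubated 16 h at 37 C. The B/G FRET beta-lactamase substrate is then applied for 2 h at RT and fluorescence recorded.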

[10] = target: 5-hydroxytryptamine receptor 2A (Homo sapiens) (UniProt P28223); experiment: 5-hydroxytryptamine receptor 2A (HTR2A) small molecule antagonists, cell-based qHTS assay (AID 1963586); further: nearly all actives have a fitted effect of over 45% in size
Procedure, shortened: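 Antagonist-mode intracellular calcium assay: DOI (4 nM) added after 5 min compound pre-incubation at room temperature to dye-loaded HTR2A-CHO cells. Fluorescence followed for 3 min, sampled every second.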

[11] = target: 5-hydroxytryptamine receptor 2A (Homo sapiens) (UniProt P28223); experiment: 5-hydroxytryptamine receptor 2A (HTR2A) small molecule agonists, cell-based qHTS assay (AID 1963587); further: nearly all actives have a fitted effect of over 30% in size
Procedure, shortened: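 CHO cells stably expressing human HTR2A, plated 18 h, loaded with calcium dye 1 h at 37 C. Agonist mode: compounds added and intracellular calcium fluorescence recorded kinetically for 2 min at 1 sec intervals.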

[12] = target: Muscarinic acetylcholine receptor M1 (Homo sapiens) (UniProt P11229); experiment: Cholinergic receptor muscarinic 1 (CHRM1) small molecule agonists, cell-based qHTS assay (AID 1963589); further: nearly all actives have a fitted effect of over 35% in size
Procedure, shortened: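 Each compound was tested at 15 concentrations across three independent runs on dye-loaded CHO cells stably expressing human CHRM1, reading intracellular calcium fluorescence kinetically at 1 sec intervals.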

[13] = cAMP Responsive Elements (CRE) small molecule agonists, cell-based qHTS assay (AID 1963590)
Procedure, shortened: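 Cell line: CRE-bla HEK 293T; medium DMEM/10% dialyzed FBS/0.1 mM NEAA/1 mM pyruvate/25 mM HEPES; 3 h compound exposure; beta-lactamase FRET readout after 2 h substrate loading at RT.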

[14] = cAMP Responsive Elements (CRE) small molecule antagonists, cell-based qHTS assay (AID 1963591; active means well fitted inhibition curve with a large enough effect in the signal ratio in the repeat runs, not every such curve was filed as active; the % refers to the signal ratio)
Procedure, shortened: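 Inhibition of NKH477-driven (0.25 uM final) CRE-beta-lactamase signal in HEK293T cells, 3 h compound exposure at 37 °C, detected by FRET substrate fluorescence.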

[15] = target: Beta-2 adrenergic receptor (Homo sapiens) (UniProt P07550); experiment: Adrenergic beta2 receptor (ADRB2) small molecule antagonists, cell-based qHTS assay (AID 1963592); further: series mostly up to about 92 µM; nearly all actives have a fitted effect of over 50% in size
Procedure, shortened: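 Cells (CHO, stable ADRB2 overexpression) incubated 18-20hr at 37C; compounds added from DMSO; agonist mix (1nM isoproterenol, 100uM IBMX, 25uM Ro-20-1724) added; 0.5hr RT; d2-cAMP and anti-cAMP-cryptate added; 1hr RT; 665/615 nm read.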

[16] = target: D(2) dopamine receptor (Homo sapiens) (UniProt P14416); experiment: Dopamine D2 receptor (DRD2) small molecule agonists, cell-based qHTS assay (AID 1963594); further: nearly all actives have a fitted effect of over 35% in size
Procedure, shortened: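 HEK293 cells stably expressing human DRD2, pre-treated with PDE inhibitor Ro20-1724 (0.1 mM final) and compound 10 min at room temperature, then stimulated with NKH477 (200nM […]) for 30 min. cAMP read by HTRF (665/620 nm).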

[17] = target: D(2) dopamine receptor (Homo sapiens) (UniProt P14416); experiment: Dopamine D2 receptor (DRD2) small molecule antagonists, cell-based qHTS assay (AID 1963595; active means well fitted inhibition curve with a large enough effect in the signal ratio in the repeat runs, with a control signal flat; the % refers to the signal ratio)
Procedure, shortened: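 Antagonist mode in DRD2-HEK293 cells: after compound addition with 0.1 mM Ro20-1724, cells received quinpirole (12 nM) and NKH477 (200 nM) for 30 min at room temperature; HTRF cAMP read after 1 h detection.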

[18] = p53 small molecule agonists, cell-based qHTS assay with rat liver microsomes: qHTS cell viability counter screen (AID 1963580); further: nearly all actives have a fitted effect of over 45% in size
Procedure, shortened: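 Viability is assessed in parallel with the p53 reporter read: HCT-116 p53RE-bla cells receive compounds plus rat microsomes and NADPH (0.5 mg/mL final apiece), incubate 16 h at 37 C, and then CellTiter-Glo luminescence is recorded.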

[19] = target: Muscarinic acetylcholine receptor M1 (Homo sapiens) (UniProt P11229); experiment: Cholinergic receptor muscarinic 1 (CHRM1) small molecule antagonists, cell-based qHTS assay (AID 1963588); further: nearly all actives have a fitted effect of over 40% in size; further: potency means the concentration at half of the fitted maximal effect
Procedure, shortened: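 CHRM1-CHO calcium-flux assay, antagonist mode. Cells were seeded 18 h, dye-loaded 1 h at 37 C and given compound for 5 min at RT, then acetylcholine was added at 50nM. FDSS fluorescence was read 3 min; 15 concentrations, three runs.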

[20] = target: Beta-2 adrenergic receptor (Homo sapiens) (UniProt P07550); experiment: Adrenergic beta2 receptor (ADRB2) small molecule agonists, cell-based qHTS assay (AID 1963593);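 further: CHO cells stably overexpressing human ADRB2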
Procedure, shortened: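 CHO cells stably over-expressing ADRB2 were plated overnight at 37C, then dosed with compounds plus a stimulation mix containing 100uM IBMX and 25uM Ro-20-1724 for 0.5hr at room temperature. cAMP was measured by HTRF competition, 1hr.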

Chain of KiSS-1 receptor (Homo sapiens) (Q969F8 whole entry, looked up): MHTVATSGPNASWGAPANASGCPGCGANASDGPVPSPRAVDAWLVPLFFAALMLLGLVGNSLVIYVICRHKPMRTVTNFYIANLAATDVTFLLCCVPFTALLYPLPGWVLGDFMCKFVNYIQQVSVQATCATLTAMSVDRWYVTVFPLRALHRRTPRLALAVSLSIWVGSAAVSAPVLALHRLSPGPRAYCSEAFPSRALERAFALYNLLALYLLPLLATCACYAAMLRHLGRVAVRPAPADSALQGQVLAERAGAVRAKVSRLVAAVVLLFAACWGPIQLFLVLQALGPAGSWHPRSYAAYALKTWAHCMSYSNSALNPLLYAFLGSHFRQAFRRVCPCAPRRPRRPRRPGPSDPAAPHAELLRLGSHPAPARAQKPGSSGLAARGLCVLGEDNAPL
Chain of D(2) dopamine receptor (Homo sapiens) (P14416 whole entry, looked up): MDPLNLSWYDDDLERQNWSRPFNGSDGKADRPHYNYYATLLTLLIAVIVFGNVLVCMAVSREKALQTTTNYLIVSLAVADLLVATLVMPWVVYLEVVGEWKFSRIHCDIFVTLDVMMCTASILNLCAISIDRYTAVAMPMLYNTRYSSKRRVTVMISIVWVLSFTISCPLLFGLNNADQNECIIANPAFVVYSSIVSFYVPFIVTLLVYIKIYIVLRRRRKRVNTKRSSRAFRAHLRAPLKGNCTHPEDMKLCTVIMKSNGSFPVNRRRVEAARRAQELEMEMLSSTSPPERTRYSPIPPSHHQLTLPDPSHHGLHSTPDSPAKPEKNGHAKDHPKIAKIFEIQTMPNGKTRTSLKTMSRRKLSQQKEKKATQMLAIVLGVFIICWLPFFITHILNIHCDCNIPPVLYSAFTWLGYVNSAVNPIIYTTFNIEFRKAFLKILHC
Chain of Beta-2 adrenergic receptor (Homo sapiens) (P07550 whole entry, looked up): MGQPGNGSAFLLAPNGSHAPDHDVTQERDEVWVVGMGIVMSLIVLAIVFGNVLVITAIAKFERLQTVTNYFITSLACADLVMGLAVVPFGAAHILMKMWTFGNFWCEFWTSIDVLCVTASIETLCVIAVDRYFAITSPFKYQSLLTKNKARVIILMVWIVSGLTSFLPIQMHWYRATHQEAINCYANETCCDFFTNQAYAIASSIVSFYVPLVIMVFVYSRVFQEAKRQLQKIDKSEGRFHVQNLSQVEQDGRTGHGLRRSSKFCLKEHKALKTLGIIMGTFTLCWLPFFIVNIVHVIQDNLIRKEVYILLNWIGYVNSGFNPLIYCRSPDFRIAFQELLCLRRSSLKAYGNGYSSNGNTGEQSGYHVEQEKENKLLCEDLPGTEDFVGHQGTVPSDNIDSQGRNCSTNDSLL
Chain of 5-hydroxytryptamine receptor 2A (Homo sapiens) (P28223 whole entry, looked up): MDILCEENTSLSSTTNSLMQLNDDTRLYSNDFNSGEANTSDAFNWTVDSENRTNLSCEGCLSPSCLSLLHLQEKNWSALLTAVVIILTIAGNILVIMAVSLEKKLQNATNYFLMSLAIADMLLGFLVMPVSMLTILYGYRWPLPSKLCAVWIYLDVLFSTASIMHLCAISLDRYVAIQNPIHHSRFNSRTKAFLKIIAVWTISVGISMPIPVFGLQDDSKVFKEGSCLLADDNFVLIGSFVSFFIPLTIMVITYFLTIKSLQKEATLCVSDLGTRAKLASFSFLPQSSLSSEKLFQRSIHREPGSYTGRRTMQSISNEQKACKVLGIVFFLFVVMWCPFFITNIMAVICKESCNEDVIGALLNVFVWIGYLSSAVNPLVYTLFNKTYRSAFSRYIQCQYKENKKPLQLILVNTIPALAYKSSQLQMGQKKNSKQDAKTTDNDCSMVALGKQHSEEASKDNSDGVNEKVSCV
Chain of Gonadotropin-releasing hormone receptor (Homo sapiens) (P30968 whole entry, looked up): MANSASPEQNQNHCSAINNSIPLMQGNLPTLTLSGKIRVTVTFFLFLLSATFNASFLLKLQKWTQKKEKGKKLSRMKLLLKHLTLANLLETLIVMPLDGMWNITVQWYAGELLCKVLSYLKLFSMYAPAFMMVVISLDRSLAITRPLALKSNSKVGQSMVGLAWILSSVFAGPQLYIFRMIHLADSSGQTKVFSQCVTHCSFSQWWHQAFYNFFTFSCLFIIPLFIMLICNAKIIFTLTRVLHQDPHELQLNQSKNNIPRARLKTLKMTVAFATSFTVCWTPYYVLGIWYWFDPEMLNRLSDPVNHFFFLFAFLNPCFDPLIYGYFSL
Chain of Muscarinic acetylcholine receptor M1 (Homo sapiens) (P11229 whole entry, looked up): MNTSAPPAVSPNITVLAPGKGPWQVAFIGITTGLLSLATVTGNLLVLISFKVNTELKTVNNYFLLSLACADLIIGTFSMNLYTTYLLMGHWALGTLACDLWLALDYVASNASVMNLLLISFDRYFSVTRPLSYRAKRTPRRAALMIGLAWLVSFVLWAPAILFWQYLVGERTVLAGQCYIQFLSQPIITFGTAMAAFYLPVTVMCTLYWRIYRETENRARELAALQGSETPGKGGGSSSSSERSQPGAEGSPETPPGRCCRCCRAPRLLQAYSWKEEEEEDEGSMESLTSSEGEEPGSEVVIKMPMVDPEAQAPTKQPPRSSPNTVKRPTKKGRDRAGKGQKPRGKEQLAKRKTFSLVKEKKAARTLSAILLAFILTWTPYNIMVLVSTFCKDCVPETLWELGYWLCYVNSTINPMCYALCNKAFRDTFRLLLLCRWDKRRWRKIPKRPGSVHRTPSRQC

With CCCC(=O)C(C)=O the Potency [1] was “inactive”, the Potency [2] was “inactive” and the Potency [3] was “inactive”. For the same molecule, the Potency [4] was “inactive”, the Potency [5] was “inactive” and the Potency [6] was “inactive”. The Potency [7] was “inactive”, the Potency [8] was “inactive” and the Potency [9] was “inactive”. The Potency [10] was “inactive”, the Potency [11] was “inactive” and the Potency [12] was “inactive”. For the same molecule, the Potency [13] was “inactive”, the Potency [14] was “inactive” and the Potency [15] was “inactive”. For the same molecule, the Potency [16] was “inactive” and the Potency [17] was “inactive”.
In the case of Cc1cccc(Cl)c1, the Potency [1] is reported as “inactive”, the Potency [2] is reported as “inactive” and the Potency [3] is reported as “inactive”. The Potency [4] was “inactive”, the Potency [5] was “inactive” and the Potency [6] was “inactive”. The Potency [7] was “inactive”, the Potency [18] was “inactive” and the Potency [10] was “inactive”. The Potency [11] was “inactive”, the Potency [19] was “inactive” and the Potency [12] was “inactive”. The Potency [14] was “inactive”, the Potency [15] was “inactive” and the Potency [16] was “inactive”.
With CCCCCCCCCCCCCCCCI the activity change, negative = cytotoxicity [1] was 1.33% [at 19 µM], the activity, positive = activation [2] was -9.58% [at 19 µM] and the activity change [3] was 0.684% [at 11.8 µM, hits give high values]. The activation [4] was 7.41% [at 15.8 µM], the activation [5] was -0.459% [at 13.5 µM] and the activation [6] was -1.95% [at 13.6 µM]. For the same molecule, the activity change, negative = cytotoxicity [18] was -2.18% [at 13.5 µM], the activity change, negative = cytotoxicity [8] was -8.29% [at 13.5 µM] and the activity, negative = inhibition [10] was -0.251% [at 12.7 µM]. For the same molecule, the activation [11] was -2.69% [at 15.9 µM], the activity, negative = inhibition [19] was -11% [at 12.6 µM] and the activation [12] was 1.29% [at 15.8 µM]. For the same molecule, the activation [13] was -1.28% [at 19 µM], the activity change, negative = inhibition [14] was -14.2% [at 18.9 µM] and the activity change, negative = inhibition [15] was 0.138% [at 19 µM]. The activation [16] was 2.88% [at 19 µM].
In the case of C[N+]1([O-])CCOCC1, the Potency [1] is reported as “inactive”, the Potency [2] is reported as “inactive” and the Potency [3] is reported as “inactive”. The Potency [4] was “inactive”, the Potency [5] was “inactive” and the Potency [6] was “inactive”. The Potency [7] was “inactive”, the Potency [8] was “inactive” and the Potency [9] was “inactive”. For the same molecule, the Potency [10] was “inactive”, the Potency [19] was “inactive” and the Potency [12] was “inactive”. For the same molecule, the Potency [13] was “inactive”, the Potency [14] was “inactive” and the Potency [15] was “inactive”. For the same molecule, the Potency [20] was “inactive”, the Potency [16] was “inactive” and the Potency [17] was “inactive”.
For CC(C)N=C(N)/N=C(\N)Nc1ccc(Cl)cc1, the Potency [1] was “inactive”, the Potency [2] was “inactive” and the Potency [3] was “inactive”. The Potency [4] was “inactive”, the Potency [5] was “inactive” and the Potency [6] was “inactive”. For the same molecule, the Potency [18] was “inactive”, the Potency [8] was “inactive” and the Potency [9] was “inactive”. For the same molecule, the Potency [10] was “inactive”, the Potency [11] was “inactive” and the Potency [19] was 0.729 µM (active). The Potency [12] was “inactive”, the Potency [13] was “inactive” and the Potency [14] was “inactive”. For the same molecule, the Potency [15] was “inactive”, the Potency [20] was “inactive” and the Potency [16] was “inactive”. For the same molecule, the Potency [17] was “inactive”.
With Cc1cccc(N(C)C(=S)Oc2ccc3ccccc3c2)c1 the Potency [1] was “inactive”, the Potency [2] was 21.7 µM (active) and the Potency [3] was “inactive”. For the same molecule, the Potency [4] was “inactive”, the Potency [5] was “inactive” and the Potency [6] was “inactive”. The Potency [7] was “inactive”, the Potency [8] was “inactive” and the Potency [9] was “inactive”. The Potency [13] was “inactive”, the Potency [14] was “inactive” and the Potency [15] was “inactive”. The Potency [16] was “inactive” and the Potency [17] was “inactive”.
For COc1nc(N)nc2nc[nH]c12, the Potency [1] was “inactive”, the Potency [2] was “inactive” and the Potency [3] was “inactive”. For the same molecule, the Potency [4] was “inactive”, the Potency [5] was “inactive” and the Potency [7] was “inactive”. For the same molecule, the Potency [18] was “inactive”, the Potency [8] was “inactive” and the Potency [9] was “inactive”. The Potency [10] was “inactive”, the Potency [11] was “inactive” and the Potency [19] was “inactive”. The Potency [12] was “inactive”, the Potency [13] was “inactive” and the Potency [14] was “inactive”. For the same molecule, the Potency [15] was “inactive”, the Potency [20] was “inactive” and the Potency [17] was “inactive”.
With C=C(C)[C@@H]1CCC2=CC(=O)C[C@@H](C)[C@]2(C)C1 the Potency [1] was “inactive”, the Potency [2] was “inactive” and the Potency [3] was “inactive”. The Potency [5] was “inactive”, the Potency [6] was “inactive” and the Potency [7] was “inactive”. For the same molecule, the Potency [18] was “inactive”, the Potency [8] was “inactive” and the Potency [9] was “inactive”. For the same molecule, the Potency [10] was “inactive”, the Potency [11] was “inactive” and the Potency [19] was “inactive”. The Potency [12] was “inactive”, the Potency [13] was “inactive” and the Potency [14] was “inactive”. For the same molecule, the Potency [15] was “inactive”, the Potency [20] was “inactive” and the Potency [16] was “inactive”. The Potency [17] was “inactive”.
